Experiment [1] has as its system PRMT1 (protein arginine N-methyltransferase 1). Put plainly: PRMT1 binders on small-molecule microarrays, primary screen, biochemical, small-molecule microarray, 635 nm fluorescence (AID 1088).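 Note: binding of Prmt1 protein to compounds spotted on small-molecule microarray slides.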 To be noted: small-molecule microarray binding, higher = more signal.
Experiment [2] is described as follows: yeast growth modulation, basal conditions, primary screen, YJM789 clinical isolate, OD600, 24 h (AID 1089).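 Note: growth of clinical yeast isolate S. cerevisiae YJM 789 seeded 1000 cells per well; test concentration not given here.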 The following applies: S. cerevisiae YJM789 growth, higher = more signal, called active from +8 up or from −8 down.
A short description of experiment [3]: fission yeast growth modulation, primary screen, strain 972, OD600, 24 h, no modulator (AID 1090).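 Note: basal condition with compound alone and no growth modifier present; test concentration not given here.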 The following applies: S. pombe 972 growth, higher = more signal, called active from +8 up or from −8 down.
Experiment [4] is described as follows: S. cerevisiae growth modulation with rapamycin, primary screen, strain BY4716, OD600, 96 h (AID 1091). Note: test concentration not given here. To be noted: higher = more signal, called active from +8 up or from −8 down.
The target in experiment [5] is Torsin-1A-interacting protein 2 (Homo sapiens) (UniProt Q8NFQ8). Put plainly: LULL1 binders on small-molecule microarray, primary screen, cell lysate, human LULL1 lysate, 635/667 nm fluorescence (AID 1092).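 Note: probe is lysate of COS7 cells overexpressing human LULL1; score merges per-feature 667 nm fluorescence with signal-to-noise.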 The following applies: hLULL1 lysate binding, 635 nm fluorescence, higher = more signal.
Experiment [6] is described as follows: E. coli growth modulation, two-sided OD650, primary screen, E. coli filamentation project, strain DRC41, 24 h (AID 1093).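 Note: MC1000 strain lacking acrAB efflux and sulA so SOS filamentation is blocked; test concentration not given here.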 The following applies: OD650, 24 h, higher = more signal, called active from +8 up or from −8 down.
The nature of experiment [7]: small-molecule microarray binders of probe aLefty2, primary screen, biochemical, biotinylated probe, 635/667 nm fluorescence (AID 1094).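 Note: score merges spot fluorescence near 667 nm with spot signal-to-noise ratio.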 To be noted: higher = more signal.
Experiment [8] concerns Noggin (protein binding on small-molecule microarray). Put plainly: Noggin binders on small-molecule microarray, primary screen, biochemical, 635/667 nm fluorescence (AID 1095).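 Note: score merges 667 nm feature fluorescence with signal to noise over triplicate slides.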 To be noted: 635 nm fluorescence, higher = more signal.
In experiment [9] the target is Neurogenic locus notch homolog protein 3 (Homo sapiens) (UniProt Q9UM47). Put plainly: NOTCH3 binders on small-molecule microarray, primary screen, biochemical, 635/667 nm fluorescence (AID 1096). To be noted: NOTCH3 binding, 635 nm fluorescence, higher = more signal.
A short description of experiment [10]: small-molecule microarray binders of probe aEGFR, primary screen, biochemical, biotinylated probe, 635/667 nm fluorescence (AID 1097).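 Note: probe is a biotinylated anti-EGFR antibody binding compounds printed on slides; score combines fluorescence near 667 nm and signal to noise of each spot.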 The following applies: higher = more signal.
The subject of experiment [11] is Plasmodium falciparum Sir2 (PF13_0152, Sir2A). Put plainly: pfSir2 binders on small-molecule microarrays, primary screen, biochemical, small-molecule microarray, 635 nm fluorescence (AID 1098).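 Note: score merges spot fluorescence intensity with its signal-to-noise ratio.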 The following applies: small-molecule microarray binding, fluorescence 635 nm; higher = more signal.
Experiment [12] is described as follows: small-molecule microarray binders of probe aDKK1, primary screen, biochemical, biotinylated probe, 635/667 nm fluorescence (AID 1099).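 Note: score merges 667nm spot fluorescence with signal to noise across triplicate slides; reference of the scale not given here.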 The following applies: higher = more signal.
Experiment [13] can be described thus: small-molecule microarray binders of probe aCHRDL2, primary screen, biochemical, biotinylated probe, 635/667 nm fluorescence (AID 1100). To be noted: higher = more signal.
Experiment [14] can be described thus: splicing luciferase reporter signal modulators, primary screen, spliceosome inhibition project, cell-based, HEK293, splice +/- reporter (AID 1101).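 Note: HEK293 cells carrying a splicing-competent luciferase reporter gene; test concentration not given here.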 The following applies: luminescence, 24 h, higher = more signal, called active from +8 up or from −8 down. (In general: Reporter assays use an easily measured gene product as a stand-in for the process of interest.)

In experiment [15] the target is Fibroblast growth factor 10 (Homo sapiens) (UniProt O15520). Put plainly: FGF10 binders on small-molecule microarrays, primary screen, biochemical, small-molecule microarray, 635 nm fluorescence (AID 1102). The following applies: FGF10 binding, fluorescence 635 nm, higher = more signal.
Experiment [16] concerns glycogen synthase kinase-3 (GSK3A per assay name; protocol says GSK3B). Put plainly: GSK3 binders on small-molecule microarrays, primary screen, biochemical, small-molecule microarray, 635 nm fluorescence, GSK3A (AID 1103). Note: the record names both GSK3A and GSK3B. To be noted: small-molecule microarray binding, fluorescence 635 nm; higher = more signal.
Experiment [17] deals with Epidermal growth factor receptor (Homo sapiens) (UniProt P00533). Put plainly: EGFR binders on small-molecule microarrays, primary screen, biochemical, small-molecule microarray, 635 nm fluorescence (AID 1104).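 Note: score merges 667 nm emission intensity with spot signal to noise over triplicate slides.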 To be noted: EGFR binding, higher = more signal.
Experiment [18] addresses Follistatin-related protein 3 (Homo sapiens) (UniProt O95633). Put plainly: FSTL3 binders on small-molecule microarrays, primary screen, biochemical, small-molecule microarray, 635 nm fluorescence (AID 1105).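 Note: score merges emission near 667 nm and signal to noise per printed spot across three slides.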 To be noted: FSTL3 binding, higher = more signal.
Experiment [19] deals with Dickkopf-related protein 1 (Homo sapiens) (UniProt O94907). Put plainly: DKK1 binders on small-molecule microarrays, primary screen, biochemical, small-molecule microarray, 635 nm fluorescence scan (AID 1106).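 Note: score merges emission near 667 nm with signal to noise over three replicate slides.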 To be noted: DKK1 binding, higher = more signal.
Experiment [20] concerns Inhibin beta A chain (activin A). Put plainly: INHBA (activin A) binders on microarrays, primary screen, biochemical, small-molecule microarray, 635 nm fluorescence scan (AID 1107).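 Note: mouse activin A protein probed at 4.33 µg/mL on printed slides; score merges bound-protein fluorescence near 667 nm with spot signal-to-noise.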 The following applies: small-molecule microarray binding, higher = more signal.

Consider 5 compounds from PubChem BioAssay.

Molecules are shown by their SMILES. Activity calls are given as the source filed them.

Sequence of Fibroblast growth factor 10 (Homo sapiens) (O15520 whole entry, looked up): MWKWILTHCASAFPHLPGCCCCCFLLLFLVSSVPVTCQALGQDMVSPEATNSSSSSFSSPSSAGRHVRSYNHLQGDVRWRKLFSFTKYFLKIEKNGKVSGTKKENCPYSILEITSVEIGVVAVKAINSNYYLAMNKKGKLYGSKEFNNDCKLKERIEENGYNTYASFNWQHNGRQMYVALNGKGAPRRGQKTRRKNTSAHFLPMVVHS
Sequence of Dickkopf-related protein 1 (Homo sapiens) (O94907 whole entry, looked up): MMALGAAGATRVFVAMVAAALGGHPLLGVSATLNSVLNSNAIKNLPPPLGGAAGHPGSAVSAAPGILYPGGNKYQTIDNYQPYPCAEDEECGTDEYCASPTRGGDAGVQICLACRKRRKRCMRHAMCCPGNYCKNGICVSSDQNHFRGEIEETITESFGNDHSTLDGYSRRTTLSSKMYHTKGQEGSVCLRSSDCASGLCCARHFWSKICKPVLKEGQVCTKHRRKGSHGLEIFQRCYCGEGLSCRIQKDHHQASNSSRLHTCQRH
Sequence of Neurogenic locus notch homolog protein 3 (Homo sapiens) (Q9UM47 whole entry, looked up): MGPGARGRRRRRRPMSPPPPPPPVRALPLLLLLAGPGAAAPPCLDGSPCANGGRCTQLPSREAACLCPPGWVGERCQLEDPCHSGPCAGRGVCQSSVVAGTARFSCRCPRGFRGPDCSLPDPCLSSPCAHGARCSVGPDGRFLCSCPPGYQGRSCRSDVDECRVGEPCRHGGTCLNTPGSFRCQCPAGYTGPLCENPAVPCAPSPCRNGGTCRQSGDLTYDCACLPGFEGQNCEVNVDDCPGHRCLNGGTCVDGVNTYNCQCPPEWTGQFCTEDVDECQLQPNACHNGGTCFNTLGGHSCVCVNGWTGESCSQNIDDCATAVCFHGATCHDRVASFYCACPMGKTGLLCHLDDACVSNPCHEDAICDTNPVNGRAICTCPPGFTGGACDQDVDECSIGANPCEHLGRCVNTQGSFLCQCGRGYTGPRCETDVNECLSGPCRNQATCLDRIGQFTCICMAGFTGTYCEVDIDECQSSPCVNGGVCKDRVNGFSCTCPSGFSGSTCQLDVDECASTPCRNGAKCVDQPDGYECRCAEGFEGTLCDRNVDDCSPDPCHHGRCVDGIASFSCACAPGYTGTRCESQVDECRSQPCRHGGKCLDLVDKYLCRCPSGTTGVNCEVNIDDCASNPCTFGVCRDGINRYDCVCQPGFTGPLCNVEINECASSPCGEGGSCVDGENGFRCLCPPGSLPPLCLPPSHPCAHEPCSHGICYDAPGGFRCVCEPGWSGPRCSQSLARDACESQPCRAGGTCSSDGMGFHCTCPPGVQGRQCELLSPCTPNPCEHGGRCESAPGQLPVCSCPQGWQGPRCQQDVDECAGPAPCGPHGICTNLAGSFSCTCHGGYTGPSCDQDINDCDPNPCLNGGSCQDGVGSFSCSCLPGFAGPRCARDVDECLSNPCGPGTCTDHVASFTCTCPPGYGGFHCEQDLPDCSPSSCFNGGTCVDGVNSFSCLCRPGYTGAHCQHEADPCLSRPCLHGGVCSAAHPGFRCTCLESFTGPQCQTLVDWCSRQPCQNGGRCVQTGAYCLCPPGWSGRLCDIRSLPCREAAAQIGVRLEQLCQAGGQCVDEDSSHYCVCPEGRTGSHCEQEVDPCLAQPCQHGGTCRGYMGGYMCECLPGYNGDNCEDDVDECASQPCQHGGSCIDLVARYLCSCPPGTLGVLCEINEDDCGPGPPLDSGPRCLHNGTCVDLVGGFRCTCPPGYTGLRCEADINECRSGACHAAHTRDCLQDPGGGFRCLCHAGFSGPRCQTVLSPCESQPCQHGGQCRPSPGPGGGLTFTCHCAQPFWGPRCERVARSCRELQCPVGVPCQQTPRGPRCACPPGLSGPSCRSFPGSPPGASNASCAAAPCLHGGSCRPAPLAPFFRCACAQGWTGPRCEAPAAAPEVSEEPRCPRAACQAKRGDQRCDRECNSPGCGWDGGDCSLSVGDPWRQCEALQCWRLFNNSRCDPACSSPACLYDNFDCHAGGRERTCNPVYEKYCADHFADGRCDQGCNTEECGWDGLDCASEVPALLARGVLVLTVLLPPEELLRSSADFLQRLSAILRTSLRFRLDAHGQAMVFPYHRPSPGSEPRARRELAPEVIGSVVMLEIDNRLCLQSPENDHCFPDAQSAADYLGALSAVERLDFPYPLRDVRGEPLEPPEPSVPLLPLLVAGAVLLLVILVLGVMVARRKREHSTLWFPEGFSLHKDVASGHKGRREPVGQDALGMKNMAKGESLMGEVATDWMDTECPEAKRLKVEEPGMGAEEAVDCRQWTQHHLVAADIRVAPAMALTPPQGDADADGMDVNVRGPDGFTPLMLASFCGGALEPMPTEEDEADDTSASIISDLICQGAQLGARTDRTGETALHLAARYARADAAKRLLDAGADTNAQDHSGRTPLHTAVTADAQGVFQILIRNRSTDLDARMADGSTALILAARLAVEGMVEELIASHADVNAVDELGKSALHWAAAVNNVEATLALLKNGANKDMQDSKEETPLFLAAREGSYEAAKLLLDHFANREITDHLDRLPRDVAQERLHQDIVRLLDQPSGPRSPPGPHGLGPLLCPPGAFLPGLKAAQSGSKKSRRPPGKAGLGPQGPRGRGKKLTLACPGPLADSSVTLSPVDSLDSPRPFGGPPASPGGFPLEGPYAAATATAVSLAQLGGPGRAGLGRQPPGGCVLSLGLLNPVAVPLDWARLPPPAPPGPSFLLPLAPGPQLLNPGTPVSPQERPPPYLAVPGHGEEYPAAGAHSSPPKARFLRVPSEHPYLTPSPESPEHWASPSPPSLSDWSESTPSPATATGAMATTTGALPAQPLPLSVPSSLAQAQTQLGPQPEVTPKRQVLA
Sequence of Torsin-1A-interacting protein 2 (Homo sapiens) (Q8NFQ8 whole entry, looked up): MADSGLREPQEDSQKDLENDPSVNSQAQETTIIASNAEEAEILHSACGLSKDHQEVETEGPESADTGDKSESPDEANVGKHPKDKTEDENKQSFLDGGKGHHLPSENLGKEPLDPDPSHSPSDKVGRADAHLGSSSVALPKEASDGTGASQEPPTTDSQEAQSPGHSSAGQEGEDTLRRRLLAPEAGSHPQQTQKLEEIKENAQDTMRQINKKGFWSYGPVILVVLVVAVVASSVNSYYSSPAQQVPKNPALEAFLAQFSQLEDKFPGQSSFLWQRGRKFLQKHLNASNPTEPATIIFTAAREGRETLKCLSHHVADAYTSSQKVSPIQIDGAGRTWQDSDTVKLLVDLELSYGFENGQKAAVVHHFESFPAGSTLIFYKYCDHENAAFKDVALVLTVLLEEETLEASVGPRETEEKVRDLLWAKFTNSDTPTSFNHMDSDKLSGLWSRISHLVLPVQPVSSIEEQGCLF
Sequence of Epidermal growth factor receptor (Homo sapiens) (P00533 whole entry, looked up): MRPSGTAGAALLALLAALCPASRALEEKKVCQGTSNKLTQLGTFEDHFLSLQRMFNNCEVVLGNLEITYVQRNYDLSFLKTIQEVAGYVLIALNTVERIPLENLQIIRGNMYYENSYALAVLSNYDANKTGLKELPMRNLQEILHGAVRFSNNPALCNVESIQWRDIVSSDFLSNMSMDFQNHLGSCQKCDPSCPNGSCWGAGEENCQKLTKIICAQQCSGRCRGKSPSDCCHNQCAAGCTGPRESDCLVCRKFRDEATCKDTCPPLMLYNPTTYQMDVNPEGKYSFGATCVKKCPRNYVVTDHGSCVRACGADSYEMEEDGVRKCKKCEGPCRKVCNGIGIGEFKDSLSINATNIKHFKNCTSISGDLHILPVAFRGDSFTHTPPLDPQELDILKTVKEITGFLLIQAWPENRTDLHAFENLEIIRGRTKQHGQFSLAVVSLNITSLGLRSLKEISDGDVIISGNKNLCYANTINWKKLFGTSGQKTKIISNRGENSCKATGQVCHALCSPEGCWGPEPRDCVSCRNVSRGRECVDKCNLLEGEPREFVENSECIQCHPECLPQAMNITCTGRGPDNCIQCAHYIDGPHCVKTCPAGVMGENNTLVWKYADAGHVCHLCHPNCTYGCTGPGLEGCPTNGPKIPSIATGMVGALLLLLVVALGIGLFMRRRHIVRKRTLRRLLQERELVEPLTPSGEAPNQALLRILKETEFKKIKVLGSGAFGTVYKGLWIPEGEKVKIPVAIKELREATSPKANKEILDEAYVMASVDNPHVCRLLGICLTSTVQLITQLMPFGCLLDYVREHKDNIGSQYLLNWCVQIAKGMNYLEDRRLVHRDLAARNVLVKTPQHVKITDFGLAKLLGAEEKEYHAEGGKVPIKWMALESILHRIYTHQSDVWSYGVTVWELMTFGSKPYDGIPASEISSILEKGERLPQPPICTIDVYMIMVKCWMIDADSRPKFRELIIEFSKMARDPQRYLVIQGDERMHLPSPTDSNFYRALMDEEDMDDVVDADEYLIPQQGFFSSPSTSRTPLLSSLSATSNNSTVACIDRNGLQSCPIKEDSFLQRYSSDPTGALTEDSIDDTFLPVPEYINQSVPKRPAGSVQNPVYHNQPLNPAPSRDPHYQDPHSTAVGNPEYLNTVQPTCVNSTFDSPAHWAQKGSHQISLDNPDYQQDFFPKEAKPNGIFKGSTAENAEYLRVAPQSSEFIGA
Sequence of Follistatin-related protein 3 (Homo sapiens) (O95633 whole entry, looked up): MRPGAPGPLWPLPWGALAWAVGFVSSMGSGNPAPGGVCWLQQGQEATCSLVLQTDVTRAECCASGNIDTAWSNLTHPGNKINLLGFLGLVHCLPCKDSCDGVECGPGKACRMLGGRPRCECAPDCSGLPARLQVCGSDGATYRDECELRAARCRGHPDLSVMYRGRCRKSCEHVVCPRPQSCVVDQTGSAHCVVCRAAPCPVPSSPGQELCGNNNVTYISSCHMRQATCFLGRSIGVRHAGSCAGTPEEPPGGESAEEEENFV

As to `CC(C)N1C(=O)C[C@@](C(=O)NCCCN(C)C)(c2ccc([N+](=O)[O-])cc2)[C@H]1c1ccc(CO)cc1`, the composite z-score in experiment [1] is -0.139; in experiment [5] it was 0.349; in experiment [7], -0.0221; in [8], -0.131; in experiment [9], -0.233; in [10] it was -0.124. In addition, the composite z-score in [11] is -0.133; in experiment [12], -0.253; in [13], 0.692; in experiment [15], -0.532; in experiment [16] it was -0.777; in [17], -0.496. Further, the composite z-score is -0.309 in experiment [18], -0.197 in experiment [19] and 0.698 in experiment [20]. In addition, the z-score in experiment [2] was -0.768 (inactive); in experiment [3], -1.42 (inactive); in experiment [4], -0.525 (inactive); in [6], -1.41 (inactive); in [14], 0.313 (inactive).

`Cn1cccc1C(O)C1C=CC2C(=O)NC(=O)C2N1Nc1ccc(Cl)cc1Cl` (stereo not given): the composite z-score in experiment [1] was 1.04; in [5], 3.52; in [7] it was 0.673; in experiment [8], 0.405; in [9], 1.05; in experiment [10], 0.0201. Further, the composite z-score in experiment [11] came to 1.21; in [12], 1.3; in [13], 1.33; in [15], 0.914; in experiment [16] it was 0.593; in experiment [17], 0.295. The composite z-score in experiment [18] is 1.34; in experiment [19], -0.43; in experiment [20], 0.657. Besides, the z-score is -0.477 (inactive) in experiment [2]; -1.81 (inactive) in experiment [3]; -0.356 (inactive) in [4]; -2.82 (inactive) in experiment [6]; 1.08 (inactive) in [14].

In the case of `COc1ccc(CCNC(=O)[C@@H]2c3ccccc3C(=O)N(Cc3cc(C(F)(F)F)cc(C(F)(F)F)c3)[C@H]2c2ccc(CO)cc2)cc1`, the composite z-score is 1.41 in [1]; 2.16 in experiment [5]; -0.237 in [7]; 1.07 in experiment [8]; 0.365 in experiment [9]; -0.167 in experiment [10]. Also, the composite z-score in experiment [11] is 1.1; in experiment [12] it was 0.0172; in experiment [13] it was 0.716; in experiment [15] it was 0.0696; in experiment [16], -0.331; in experiment [17], -0.358. The composite z-score in experiment [18] is -0.272; in [19], -0.594; in experiment [20], -0.167. The z-score was 0.279 (inactive) in [2]; -0.381 (inactive) in experiment [3]; 0.848 (inactive) in experiment [4]; -0.0332 (inactive) in experiment [6]; -0.082 (inactive) in experiment [14].

With `CC(C)Cc1ccc(CN2CC[C@@H](NC(=O)Nc3ccccc3)C2)cc1`, the composite z-score in experiment [1] is -0.785; in [5] it was -0.389; in [7], -0.138; in experiment [8], -0.0751; in [9], -0.963; in experiment [10], -0.0214. The composite z-score in experiment [11] was 1.06; in [12], -0.342; in [13], -0.358; in experiment [15], -0.62; in [16], -0.274; in [17] it was -0.301. Further, the results for the composite z-score in experiment [18], in [19] and in experiment [20] were -0.496, 0.238 and 0.692, respectively. For the same compound, the z-score is -21.2 (active) in [2]; -21.2 (active) in experiment [3]; -4.26 (inactive) in [4]; -0.817 (inactive) in experiment [6]; 2.68 (inactive) in [14].

On to `CCOc1cc(C(O)C2C=CC3C(=O)N(c4ccccc4)C(=O)C3N2Nc2ccc(C#N)cc2)ccc1O` (stereo not given), for which the composite z-score was 0.0034 in experiment [1]; 3.3 in experiment [5]; 0.121 in experiment [7]; -0.167 in experiment [8]; -0.0195 in [9]; -0.133 in experiment [10]. For the same compound, the composite z-score was 0.146 in experiment [11]; 1.3 in experiment [12]; 0.643 in experiment [13]; 0.0415 in experiment [15]; -0.0102 in experiment [16]; -0.209 in experiment [17]. Also, the composite z-score in experiment [18] is 0.472; in experiment [19] it was -0.454; in experiment [20], 0.713. Further, the z-score in [2] was 0.453 (inactive); in [3], 1.15 (inactive); in [4], 0.726 (inactive); in experiment [6], -0.715 (inactive); in experiment [14] it was 0.751 (inactive).
